Among the data in PubChem BioAssay (NCATS) are Potency values, retold here.

“And” between values parts separate entries of the source, which are not always exact repeats. Identical values can stand only once. Results filed as inconclusive are left out. More than one record can exist for a structure, and the calls need not agree. The source made the active and inactive calls. Unless noted, calls come from the whole dose curve; as a rule, active = well fitted curve in the direction sought with a large enough effect; inconclusive = small, poorly fitted or top-dose-only effect, or another doubt; inactive = no such curve, though single readings can be large; an effect the other way counts as inactive or inconclusive.

The nature of assay [1]: qHTS for Inhibitors of Plasmodium falciparum (DD2) proliferation (AID 504314).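 Note: parasite DNA measured by SYBR Green fluorescence after red cell lysis.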 The gist of the method:
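P. falciparum Dd2 is grown in erythrocytes with test compound for 72 h at 37C under 5% CO2. Growth is scored by SYBR Green I fluorescence after detergent lysis, relative to artemisinin (0.29 uM) and DMSO controls.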
(qHTS replaces the single test concentration by a dilution series.)

Assay [2] in a line: qHTS for Inhibitors of Plasmodium falciparum (7G8) proliferation (AID 504316). Note: series mostly up to about 6.7 µM; nearly all actives have a fitted effect of over 65% in size. In short, it runs like this: (§1)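 Parasite growth measured as SYBR Green DNA fluorescence (ex 485, em 535 nm) after overnight lysis following 72 h culture at 37 °C, 0.3% parasitemia, 2.5% hematocrit. Values normalized against DMSO and 0.29 uM artemisinin controls, with plate-stack correction.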
Assay [3] is described as follows: qHTS for Inhibitors of Plasmodium falciparum (HB3) proliferation (AID 504318). Note: nearly all actives have a fitted effect of over 60% in size. The gist of the method:
as §1

Assay [4] deals with Atrial natriuretic peptide receptor 1 (Homo sapiens) (UniProt P16066). Kind of assay: Natriuretic polypeptide receptor (hNpr1) antagonism - Pilot CMLD screen (AID 1347052; calls by dose curve;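 note: cGMP level read as GloSensor luciferase luminescence after agonist stimulation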; note: potency is the fitted concentration of half-maximal effect).
Assay [5] is described as follows: qHTS for Inhibitors of Plasmodium falciparum (CP250) proliferation (AID 504320). In short, it runs like this:
as §1

Sequence of Atrial natriuretic peptide receptor 1 (Homo sapiens) (P16066 whole entry, looked up): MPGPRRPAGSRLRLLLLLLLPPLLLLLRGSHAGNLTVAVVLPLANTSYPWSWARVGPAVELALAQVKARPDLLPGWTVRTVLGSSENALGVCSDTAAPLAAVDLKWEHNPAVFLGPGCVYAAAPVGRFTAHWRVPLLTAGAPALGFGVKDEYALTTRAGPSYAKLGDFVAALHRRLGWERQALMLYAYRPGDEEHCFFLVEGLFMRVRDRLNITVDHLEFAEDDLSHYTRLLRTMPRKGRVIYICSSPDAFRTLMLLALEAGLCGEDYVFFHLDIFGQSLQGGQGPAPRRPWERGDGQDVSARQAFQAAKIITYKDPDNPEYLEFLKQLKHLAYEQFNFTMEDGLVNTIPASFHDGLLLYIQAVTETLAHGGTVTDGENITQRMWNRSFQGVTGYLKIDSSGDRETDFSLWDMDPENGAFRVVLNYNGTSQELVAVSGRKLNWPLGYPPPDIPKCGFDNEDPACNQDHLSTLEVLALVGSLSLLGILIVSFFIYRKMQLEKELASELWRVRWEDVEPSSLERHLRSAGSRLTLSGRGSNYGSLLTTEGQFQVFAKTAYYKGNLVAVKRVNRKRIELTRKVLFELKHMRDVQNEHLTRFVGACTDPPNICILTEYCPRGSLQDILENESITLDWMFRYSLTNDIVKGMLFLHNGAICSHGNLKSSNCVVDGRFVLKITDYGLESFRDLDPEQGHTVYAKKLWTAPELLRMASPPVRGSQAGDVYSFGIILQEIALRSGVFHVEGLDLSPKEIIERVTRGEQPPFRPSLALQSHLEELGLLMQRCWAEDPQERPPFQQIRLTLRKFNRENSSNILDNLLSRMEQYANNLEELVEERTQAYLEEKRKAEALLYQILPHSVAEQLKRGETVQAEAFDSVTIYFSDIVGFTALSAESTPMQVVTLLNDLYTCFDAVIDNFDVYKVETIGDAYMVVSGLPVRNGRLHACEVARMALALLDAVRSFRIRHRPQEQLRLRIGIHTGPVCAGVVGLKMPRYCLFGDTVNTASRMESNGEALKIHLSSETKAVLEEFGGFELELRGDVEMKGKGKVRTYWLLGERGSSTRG

As for `C[C@@H](ON=C1[C@H]2CCn3c(=O)n(-c4ccccc4)c(=O)n3[C@@H]2[C@H](O)[C@@H]2O[C@H]12)c1cn([C@H](CO)Cc2ccccc2)nn1`, the Potency result in assay [1], in assay [2], in assay [3] and in assay [4] was “inactive” each time.

In the case of `CC1(OC(=O)C2CCCC2)C(=O)C=C2C=C(c3ccsc3)N(C(CO)CO)C=C2C1=O` (stereo not given), the Potency entry in assay [1], in assay [2], in assay [3], in assay [5] and in assay [4] was “inactive” throughout.

`CCN1C(=NCCCCO)N[C@@H](CCc2ccccc2)[C@H](C(=O)OC)[C@H]1C`: the Potency result in assay [1], in assay [2], in assay [3], in assay [5] and in assay [4] was “inactive” throughout.

With `COCCN1C(=O)N(C)C(c2ccccc2)C(C(C)=O)=C1C` (stereo not given), the Potency result in assay [1], in assay [2], in assay [3] and in assay [4] was “inactive” each time.

For `COc1cc2c(c(OC)c1)[C@H](C=Cc1ccccc1)[C@@H]([C@H](O)CO)OC2`, the Potency result in assay [1], in assay [2], in assay [3], in assay [5] and in assay [4] was “inactive” in each case.

Take `C=CCOC(=O)N[C@H](C(C(=O)OC)=C(C)NCc1ccccc1)c1cccc(C(F)(F)F)c1`: the Potency entry in assay [1], in assay [2], in assay [3] and in assay [5] was “inactive” in each case. Besides, in assay [4], the Potency result is “inactive and 1.33 µM (active)”.

Consider `CCN1C(=NCc2cc(OC)c(OC)c(OC)c2)NC(c2ccccc2)C(C(=O)OC)=C1C` (stereo not given), for which the Potency entry in assay [1], in assay [2], in assay [3] and in assay [4] was “inactive” in each case.

Consider `CC(=O)OC[C@H]1O[C@@H](ON=C[C@@H](C)[C@H](OCc2ccccc2)C(C)C)[C@@H](OC(C)=O)[C@@H](OC(C)=O)[C@@H]1OC(C)=O`, for which the Potency entry in assay [1], in assay [2], in assay [3] and in assay [4] was “inactive” each time.

With `COc1ccc2c(c1)CO[C@H]([C@H](O)COC(C)=O)[C@H]2C=Cc1ccccc1`, the Potency entry in assay [1], in assay [2], in assay [3] and in assay [4] was “inactive” throughout.

Consider `COC(=O)c1c(C(=O)OC)c2c3cc(OC)c(OC)cc3ccn2c1C(=O)OC`, for which the Potency entry in assay [1], in assay [2], in assay [3], in assay [5] and in assay [4] was “inactive” each time.

For the molecule `CCCCCCCc1cc2ccccc2c2c(C(=O)OC)cc(C(=O)OC)n12`, the Potency entry in assay [1], in assay [2], in assay [3], in assay [5] and in assay [4] was “inactive” each time.

Consider `CC1(OC(=O)CCc2ccccc2)C(=O)C=C2C=C(C3CC3)OC=C2C1=O` (stereo not given), for which the Potency entry in assay [1], in assay [2], in assay [3], in assay [5] and in assay [4] was “inactive” in each case.

With `CCN(CC)CCCN1C(=O)C2=C(C1=O)C1N(C)c3ccccc3[C@@]13C[C@@H](CO)N(C(=O)CCC(=O)OC)C3=N2` (stereo not given in full), the Potency result in assay [1], in assay [2], in assay [3], in assay [5] and in assay [4] was “inactive” throughout.

In the case of `COC(=O)N1C(c2ccccc2)=Cc2ccccc2C1C1(C(=O)OC)CCCC1=O` (stereo not given), the Potency result in assay [1], in assay [2], in assay [3], in assay [5] and in assay [4] was “inactive” in each case.

Turning to `C=CCC(C)(NCc1ccccc1)C(=O)OCC` (stereo not given), the Potency entry in assay [1], in assay [2], in assay [3], in assay [5] and in assay [4] was “inactive” each time.

Regarding `CC1(OC(=O)C2CCCC2)C(=O)C=C2C=C(c3ccsc3)N(CCc3ccccn3)C=C2C1=O` (stereo not given), the Potency entry in assay [1], in assay [2], in assay [3], in assay [5] and in assay [4] was “inactive” each time.

Turning to `CCN1C(=NCCCOC(C)C)N[C@@H](CCc2ccccc2)[C@H](C(=O)OC)[C@H]1C`, the Potency result in assay [1], in assay [2], in assay [3], in assay [5] and in assay [4] was “inactive” in each case.

Regarding `CC(C)CON=C1C[C@@H](O)[C@@H](O)[C@@H]2[C@H]3C(=O)N(c4ccc(F)cc4F)C(=O)[C@@H]3CC[C@@H]12`, the Potency result in assay [1], in assay [2], in assay [3], in assay [5] and in assay [4] was “inactive” throughout.

Regarding `CCOC(=O)CCN1C(=O)[C@@H]2[C@H]3[C@H](O)[C@H](O)CC(=NO[C@@H]4O[C@H](COC(C)=O)[C@@H](OC(C)=O)[C@H](OC(C)=O)[C@@H]4OC(C)=O)[C@H]3CC[C@H]2C1=O`, the Potency result in assay [1], in assay [2], in assay [3], in assay [5] and in assay [4] was “inactive” throughout.

For the molecule `CC(C)=NOCc1ccc(-c2cn([C@@H]3COC[C@@H]3O)nn2)cc1`, the Potency result in assay [1], in assay [2], in assay [3], in assay [5] and in assay [4] was “inactive” throughout.

In the case of `OC[C@@H](O)[C@@H](O)CCc1ccccc1`, the Potency entry in assay [1], in assay [2], in assay [3], in assay [5] and in assay [4] was “inactive” each time.

With `COC(=O)c1nnc(N[C@@H](Cc2c[nH]c3ccccc23)C(=O)OC)nc1C(=O)OC`, the Potency result in assay [1], in assay [2], in assay [3], in assay [5] and in assay [4] was “inactive” each time.

Regarding `CCCCCCCC1=CC2=C(Cl)C(=O)C(C)(OC(C)=O)C(=O)C2=CO1` (stereo not given), the Potency entry in assay [1], in assay [2], in assay [3], in assay [5] and in assay [4] was “inactive” throughout.

Consider `CC(C)CON=C1C[C@@H](O)[C@@H](O)[C@@H]2[C@H]3C(=O)N(C4CCCCC4)C(=O)[C@@H]3CC[C@@H]12`, for which the Potency result in assay [1], in assay [2], in assay [3], in assay [5] and in assay [4] was “inactive” throughout.

On to `CC(C)(C(O)c1ccc([N+](=O)[O-])cc1)[N+](=O)[O-]` (stereo not given), for which the Potency result in assay [1], in assay [2], in assay [3], in assay [5] and in assay [4] was “inactive” in each case.

In the case of `COC(=O)CC=C[C@@H](C)[C@@H](C=NOC[C@@H](C)[C@H](OCc1ccccc1)C(C)C)NS(=O)(=O)c1ccc(C)cc1`, the Potency result in assay [1], in assay [2], in assay [3], in assay [5] and in assay [4] was “inactive” in each case.

In the case of `COc1ccc2c(c1)C(NC(=O)C(F)(F)F)CC21CCCCC1` (stereo not given), the Potency entry in assay [1], in assay [2], in assay [3], in assay [5] and in assay [4] was “inactive” in each case.
